In PubChem BioAssay (EPA / NIEHS):
Activity calls are given as the source filed them. The calls were made as follows: active = hit-call score of the fitted dose curve at least 0.9, where 1 is the maximum; inactive = score below 0.9.

What was measured:
Details in all cases: mRNA level, 48 h; actives raise or lower the signal
[1] = read-out: growth arrest and DNA damage 45 (GADD45A), GADD45A (gene 1647); experiment: LTEA_HepaRG_GADD45A: Life Technologies and Expression Analysis (LTEA) Assay for growth arrest and DNA damage 45 (GADD45A) using HepaRG (AID 2283458)
Method in brief: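 Differentiated HepaRG cells were exposed in duplicate for 48 h in serum-free induction medium to 8-point half-log concentrations up to 100 uM in 0.5% DMSO. GADD45A mRNA was measured by TaqMan qRT-PCR, normalized to ACTB, GAPDH and POLR2A, with bidirectional fitting versus DMSO.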

[2] = read-out: Forkhead box O3 (FOXO3), FOXO3 (gene 2309); experiment: LTEA_HepaRG_FOXO3: Life Technologies and Expression Analysis (LTEA) Assay for Forkhead box O3 (FOXO3) using HepaRG (AID 2283459)
Method in brief: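 HepaRG, 48 h post-dose; 8 conc., half-log from 100 uM, 0.5% DMSO, duplicates; serum-free induction medium. Readout: FOXO3 mRNA, TaqMan qRT-PCR, housekeeping-normalized. Bidirectional curve fit vs DMSO baseline.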

[3] = read-out: ABC Transporter (ABCB1), ABCB1 (gene 5243); experiment: LTEA_HepaRG_ABCB1: Life Technologies and Expression Analysis (LTEA) Assay for ABC Transporter (ABCB1) using HepaRG (AID 2283460)
Method in brief: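 Expression of ABCB1 was quantified by qRT-PCR against three housekeeping genes after human HepaRG cultures received test chemicals for 48 hours. Concentrations spanned eight half-log steps topping at 100 uM in 0.5% DMSO; gain or loss of signal was fitted relative to vehicle.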

[4] = read-out: growth arrest and DNA damage 45 (GADD45B), GADD45B (gene 4616); experiment: LTEA_HepaRG_GADD45B: Life Technologies and Expression Analysis (LTEA) Assay for growth arrest and DNA damage 45 (GADD45B) using HepaRG (AID 2283461)
Method in brief: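 Transcript level quantified by Fluidigm TaqMan qRT-PCR with three housekeeping genes for normalization, analyzed for up- or down-regulation against 0.5% DMSO. HepaRG cultures dosed 48 h at eight half-log concentrations up to 100 uM, duplicates.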

[5] = read-out: ABC Transporter (ABCC3), ABCC3 (gene 8714); experiment: LTEA_HepaRG_ABCC3: Life Technologies and Expression Analysis (LTEA) Assay for ABC Transporter (ABCC3) using HepaRG (AID 2283462)
Method in brief: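 Transcript level by TaqMan qRT-PCR, normalised to three housekeeping genes, fitted in both directions relative to vehicle. Chemicals tested in duplicate at eight half-log concentrations up to 100 uM for 48 h on HepaRG cells (0.5% DMSO).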

[6] = read-out: ABC Transporter (ABCB11), ABCB11 (gene 8647); experiment: LTEA_HepaRG_ABCB11: Life Technologies and Expression Analysis (LTEA) Assay for ABC Transporter (ABCB11) using HepaRG (AID 2283463)
Method in brief: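 ABCB11 transcript levels are read by Fluidigm TaqMan qRT-PCR after 48 h chemical treatment of human HepaRG cells. Concentrations span 100 uM downward in half-log steps with 0.5% DMSO; gain or loss is fitted against DMSO controls.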

[7] = read-out: ABC Transporter (ABCC2), ABCC2 (gene 1244); experiment: LTEA_HepaRG_ABCC2: Life Technologies and Expression Analysis (LTEA) Assay for ABC Transporter (ABCC2) using HepaRG (AID 2283464)
Method in brief: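 Endpoint is ABCC2 transcript level from qRT-PCR, normalized to three housekeeping genes and fitted bidirectionally relative to DMSO. Human HepaRG cells received test chemical for 48 h at up to 100 uM (8 points, half-log steps, 0.5% DMSO), duplicate wells.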

[8] = read-out: Broad substrate specificity ATP-binding cassette transporter ABCG2 (Homo sapiens) (UniProt Q9UNQ0); experiment: LTEA_HepaRG_ABCG2: Life Technologies and Expression Analysis (LTEA) Assay for ABC Transporter (ABCG2) using HepaRG (AID 2283465)
Method in brief: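 Read-out is ABCG2 mRNA induction or loss quantified by qRT-PCR after 48 h chemical treatment of human HepaRG cells, normalized to three housekeeping genes. Concentrations reached 100 uM top in half-log steps; fitting was bidirectional against 0.5% DMSO.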

[9] = read-out: ATP-citrate lyase (ACLY), ACLY (gene 47); experiment: LTEA_HepaRG_ACLY: Life Technologies and Expression Analysis (LTEA) Assay for ATP-citrate lyase (ACLY) using HepaRG (AID 2283466)
Method in brief: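 HepaRG, 48 h exposure, 8-pt half-log dilutions (top 100 uM), 0.5% DMSO. Readout: ACLY mRNA, TaqMan qRT-PCR, housekeeping-normalized (ACTB/GAPDH/POLR2A). Bidirectional curve fit vs DMSO.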

[10] = read-out: Peroxisomal acyl-coenzyme A oxidase 1 (ACOX1) gene, ACOX1 (gene 51); experiment: LTEA_HepaRG_ACOX1: Life Technologies and Expression Analysis (LTEA) Assay for Peroxisomal acyl-coenzyme A oxidase 1 (ACOX1) gene using HepaRG (AID 2283467)
Method in brief: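 Measured by qRT-PCR against three housekeeping genes: ACOX1 transcript change in human HepaRG cells after 48 h dosing. Concentrations ran up to 100 uM in half-log steps. Curves were fitted bidirectionally relative to 0.5% DMSO.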

[11] = read-out: Alkaline Phosphatase, Placental (ALPP) gene, ALPP (gene 250); experiment: LTEA_HepaRG_ALPP: Life Technologies and Expression Analysis (LTEA) Assay for Alkaline Phosphatase, Placental (ALPP) gene using HepaRG (AID 2283468)
Method in brief: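 ALPP transcript level, measured by qRT-PCR and normalized to three housekeeping genes (ACTB, GAPDH, POLR2A), after 48 h dosing of differentiated HepaRG in serum-free induction medium. Top concentration 100 uM with half-log dilutions (8 points, 0.5% DMSO, duplicates); bidirectional fitting relative to DMSO.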

[12] = read-out: Bcl-2 (BAD) gene, BAD (gene 572); experiment: LTEA_HepaRG_BAD: Life Technologies and Expression Analysis (LTEA) Assay for Bcl-2 (BAD) gene using HepaRG (AID 2283469)
Method in brief: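 BAD transcript change, measured by qRT-PCR against three housekeeping genes and fitted in both directions relative to 0.5% DMSO, after 48 h chemical treatment of human HepaRG liver cells at concentrations up to 100 uM.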

[13] = read-out: Bcl-2 (BAX) gene, BAX (gene 581); experiment: LTEA_HepaRG_BAX: Life Technologies and Expression Analysis (LTEA) Assay for Bcl-2 (BAX) gene using HepaRG (AID 2283470)
Method in brief: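 Differentiated human HepaRG cells, plated 48 h then switched to serum-free induction medium, were exposed 48 h to 8 half-log concentrations up to 100 uM in 0.5% DMSO; BAX mRNA measured by qRT-PCR, normalized to ACTB, GAPDH, POLR2A.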

[14] = read-out: adenosine kinase (ADK) gene, ADK (gene 132); experiment: LTEA_HepaRG_ADK: Life Technologies and Expression Analysis (LTEA) Assay for adenosine kinase (ADK) gene using HepaRG (AID 2283471)
Method in brief: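 ADK expression quantified by qRT-PCR, normalised to three housekeeping genes, after 48 h exposure of HepaRG cells to eight concentrations (top 100 uM, half-log steps, duplicate, 0.5% DMSO). Up- or down-regulation fitted relative to vehicle.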

[15] = read-out: Alpha-fetoprotein (AFP) gene, AFP (gene 174); experiment: LTEA_HepaRG_AFP: Life Technologies and Expression Analysis (LTEA) Assay for Alpha-fetoprotein (AFP) gene using HepaRG (AID 2283472)
Method in brief: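 Human HepaRG cells plated 48 h, then switched to serum-free induction medium and exposed in duplicate for 48 h to 8-point half-log series from 100 uM in 0.5% DMSO. AFP mRNA by qRT-PCR, normalized to ACTB, GAPDH, POLR2A; bidirectional fit versus DMSO.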

BCL2L11 (gene 10018) = experiment: LTEA_HepaRG_BCL2L11: Life Technologies and Expression Analysis (LTEA) Assay for Bcl-2 (BCL2L11) gene using HepaRG (AID 2283473)
Method in brief: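 BCL2L11 transcript levels are measured by Fluidigm qRT-PCR, normalized to three housekeeping genes. HepaRG cultures were plated 48 h, then treated 48 h with test chemical (top 100 uM, half-log, 0.5% DMSO vehicle); curves were fitted bidirectionally against DMSO.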

[16] = read-out: Apolipoprotein A-V (APOA5) gene, APOA5 (gene 116519); experiment: LTEA_HepaRG_APOA5: Life Technologies and Expression Analysis (LTEA) Assay for Apolipoprotein A-V (APOA5) gene using HepaRG (AID 2283474)
Method in brief: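 APOA5 transcript levels were quantified by qRT-PCR, normalized to three housekeeping genes, after 48 h chemical treatment of HepaRG cells (8 points, 100 uM maximum, half-log steps, 0.5% DMSO). Curves fitted in both directions against vehicle.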

[17] = read-out: Bcl-2 (BID) gene, BID (gene 637); experiment: LTEA_HepaRG_BID: Life Technologies and Expression Analysis (LTEA) Assay for Bcl-2 (BID) gene using HepaRG (AID 2283476)
Method in brief: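 Differentiated HepaRG cells in serum-free induction medium were exposed in duplicate for 48 h to eight half-log concentrations up to 100 uM in 0.5% DMSO. BID mRNA was quantified by qRT-PCR, normalized to ACTB, GAPDH and POLR2A.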

Caspase-3 (Homo sapiens) = Caspase-3 (Homo sapiens) (UniProt P42574); experiment: LTEA_HepaRG_CASP3: Life Technologies and Expression Analysis (LTEA) Assay for cysteine-aspartic acid protease (CASP3) using HepaRG (AID 2283477)
Method in brief: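 Expression of CASP3 was quantified by TaqMan qRT-PCR against three housekeeping genes (ACTB, GAPDH, POLR2A), bidirectionally versus 0.5% DMSO. HepaRG cultures received compounds in duplicate, top 100 uM with half-log steps, for 48 h in serum-free induction medium.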

[18] = read-out: Apoptosis regulator Bcl-2 (Homo sapiens) (UniProt P10415); experiment: LTEA_HepaRG_BCL2: Life Technologies and Expression Analysis (LTEA) Assay for Bcl-2 gene using HepaRG (AID 2283475)
Method in brief: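 Differentiated HepaRG cells in serum-free induction medium were exposed for 48 h to eight half-log concentrations up to 100 uM in 0.5% DMSO, in duplicate. BCL2 mRNA was quantified by TaqMan qRT-PCR normalised to ACTB, GAPDH and POLR2A, with bidirectional fitting versus DMSO.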

Measured: AC50

Chain of Broad substrate specificity ATP-binding cassette transporter ABCG2 (Homo sapiens) (Q9UNQ0 whole entry, looked up): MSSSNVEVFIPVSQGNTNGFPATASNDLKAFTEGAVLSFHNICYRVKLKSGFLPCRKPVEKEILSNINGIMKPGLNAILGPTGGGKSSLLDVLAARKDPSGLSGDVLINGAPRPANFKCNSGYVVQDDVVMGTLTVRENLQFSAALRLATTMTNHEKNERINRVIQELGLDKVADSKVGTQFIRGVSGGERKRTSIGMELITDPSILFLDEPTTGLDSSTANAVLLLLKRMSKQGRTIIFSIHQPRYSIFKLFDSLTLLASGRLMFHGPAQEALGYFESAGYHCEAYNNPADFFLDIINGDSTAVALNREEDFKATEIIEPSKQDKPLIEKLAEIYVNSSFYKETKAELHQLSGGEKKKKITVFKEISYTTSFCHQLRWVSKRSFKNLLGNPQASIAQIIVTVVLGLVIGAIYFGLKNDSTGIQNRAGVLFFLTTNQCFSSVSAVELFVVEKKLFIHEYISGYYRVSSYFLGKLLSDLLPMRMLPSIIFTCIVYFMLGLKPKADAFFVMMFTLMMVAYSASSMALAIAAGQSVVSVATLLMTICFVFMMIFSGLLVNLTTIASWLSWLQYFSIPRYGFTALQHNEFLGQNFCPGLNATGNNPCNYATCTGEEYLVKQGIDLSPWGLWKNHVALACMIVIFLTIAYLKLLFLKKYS
Chain of Caspase-3 (Homo sapiens) (P42574 whole entry, looked up): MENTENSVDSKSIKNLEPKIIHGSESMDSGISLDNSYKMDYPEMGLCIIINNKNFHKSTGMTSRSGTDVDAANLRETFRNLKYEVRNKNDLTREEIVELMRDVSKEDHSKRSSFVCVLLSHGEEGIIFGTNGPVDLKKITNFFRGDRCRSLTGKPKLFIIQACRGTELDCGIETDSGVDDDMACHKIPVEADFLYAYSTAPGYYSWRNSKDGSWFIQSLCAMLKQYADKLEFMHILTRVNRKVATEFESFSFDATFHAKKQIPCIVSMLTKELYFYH
Chain of Apoptosis regulator Bcl-2 (Homo sapiens) (P10415 whole entry, looked up): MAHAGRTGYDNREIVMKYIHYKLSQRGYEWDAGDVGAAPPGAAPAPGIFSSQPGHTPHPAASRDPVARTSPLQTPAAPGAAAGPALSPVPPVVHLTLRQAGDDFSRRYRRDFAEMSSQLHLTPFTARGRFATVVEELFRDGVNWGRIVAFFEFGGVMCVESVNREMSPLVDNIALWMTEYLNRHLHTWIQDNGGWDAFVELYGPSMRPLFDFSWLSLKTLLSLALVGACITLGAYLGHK

CN(C)C(=O)NC1(c2ccccc2)CCN(CC[C@@]2(c3ccc(F)c(F)c3)CN(C(=O)c3ccccc3)CCO2)CC1
active: [3] 1.86 µM | [5] 47 µM | [6] 1.96 µM | [7] 3.81 µM | [9] 47 µM | [15] 36.8 µM | [16] 29.8 µM
not listed: [18]
inactive: all other assays above

CN(C)CCCN(C)CCCN(C)C
inactive: all assays above

O=C(O)CN(CC(=O)O)CC(=O)O
inactive: all assays above
